# Compound activity: PubChem, National Center for Advancing Translational Sciences (NCATS)
# Only some compounds are listed: those with a hit (about 8.2% of all), similar ones and a draw of the others.
# KB-V1 cytotox = qHTS assay for MDR1-selective chemotherapeutics: Primary screen using the drug-selected MDR subline cells KB-V1. 3.4% of 400,000 active. Potency, µM (series often up to 46.1 µM), most hits filed as cytotoxic. KB-V1 MDR cells viability, CellTiter-Glo, 72 h. AID 1347076, 2019; note: % is set by controls: 0 for no effect and ±100 for the full control effect; nearly all actives have a fitted effect of over 60% in size
#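 In this primary screen, KB-V1 cells overexpressing P-gp are incubated with library compounds (lowest to highest concentration) for 72 h at 37 degrees C before a luminescent ATP viability read.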
# MCF10A rereplic = A quantitative high throughput screen for small molecules that induce DNA re-replication in MCF 10a normal breast cells. MCF 10A DNA re-replication, Hoechst nuclear intensity, 48 h. Potency, µM (series often up to 46.1 µM), without a hit: at the top dose activity, positive = re-replication, hits mostly activators. 2.9% of 350,000 active. AID 624296, 2012; note: % of control where 0% means no effect; nearly all actives have a fitted effect of over 50% in size
# KB-3-1 tox = qHTS assay for MDR1-selective chemotherapeutics: Primary screen using the parental adenocarcinoma cell KB-3-1; KB-3-1 viability, CellTiter-Glo ATP luminescence, 72 h; AID 1347075, 2019; 1.4% of 400,000 active; Potency, µM (top dose mostly 46.1 µM), most hits filed as cytotoxic; note: % is set by controls: 0 for no effect and ±100 for the full control effect; nearly all actives have a fitted effect of over 60% in size
#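 Viability of parental KB-3-1 cells, measured by CellTiter-Glo luminescence, followed a 72 h incubation at 37 °C with pinned compounds in phenol-red-free DMEM containing 10% FBS.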
# ELG1 repair inh = qHTS screen for small molecules that inhibit ELG1-dependent DNA repair in human embryonic kidney (HEK293T) cells expressing luciferase-tagged ELG1; 2.3% of 330,000 active; AID 504467, 2011; Potency, µM (highest dose often 46.1 µM), for the others: at the highest dose activity change, negative = inhibition, most hits filed as inhibitors; HEK293T ELG1-luciferase reporter, luminescence, 16 h; DNA damage induced by 5-fluorouridine; note: % is set by controls: 0 for no effect and ±100 for the full control effect; nearly all actives have a fitted effect of over 55% in size
#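 In this reporter screen, reduction of luminescence relative to DMSO vehicle indicated activity. Compounds and 5-fluorouridine were added together to 2,000 cells per well, incubated for 16 hr at 37 °C, then developed with ONE-Glo.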
# SW480 rerep = A quantitative high throughput screen for small molecules that induce DNA re-replication in SW480 colon adenocarcinoma cells | AID 624297, 2012 | 1.8% of 340,000 active | Potency, µM (top dose mostly 46.1 µM), for the others: at the highest dose re-replication activation, most hits filed as activators | SW480 DNA re-replication, Hoechst DNA content imaging, 48 h; note: % of control where 0% means no effect; nearly all actives have a fitted effect of over 55% in size
#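 Image-based DNA-content assay: after two days of treatment, nuclei were labelled with the DNA dye Hoechst and imaged, and hits were compounds raising the count of nuclei showing high fluorescence intensity.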
# Starred values were filed as active, the others as inactive; i = inactive; ? = inconclusive; · = no result shown. Calls come from the whole dose curve; as a rule, active = well fitted curve in the direction sought with a large enough effect; inconclusive = small, poorly fitted or top-dose-only effect, or another doubt; inactive = no such curve, though single readings can be large; an effect the other way counts as inactive or inconclusive. Potency is the fitted concentration of half-maximal effect.
SMILES,KB-V1 cytotox,MCF10A rereplic,KB-3-1 tox,ELG1 repair inh,SW480 rerep
COc1ccccc1N=c1oc2cc(O)ccc2cc1C(N)=O,?,18µM*,?,?,11µM*
COc1ccc(Nc2oc(-c3ccc(Cl)cc3)nc2C#N)cc1,?,16µM*,4.6µM*,?,?
O=C(NC1(C(F)(F)F)C(=O)Nc2c1c(=O)[nH]c(=O)n2CCc1ccccc1)c1ccc(Cl)cc1 (stereo not drawn),i,·,i,·,·
Cc1ccc(C)c(CN2CCC(CNC(=O)Nc3ccc(C)c(C)c3)CC2)c1,18µM*,?,?,-12%,?
CC(C)C(=O)NNC(=O)CN1CCN(c2nc(-c3ccccc3)cs2)CC1,i,9%,i,-1%,-1%
Cn1cc(-c2cc3n(n2)CCC(=O)N3CCCC(=O)NCc2ccccc2Cl)c2ccccc21,i,·,i,·,·
COc1ccc(C(=O)c2sc3nc(C)cc(-c4cccs4)c3c2N)cc1,i,?,i,?,21µM*
CCCCNC(=O)Nc1ccc2c(c1)N(C)C(=O)c1ccccc1S2,i,18%,i,-17%,-1%
CCOC(=O)N1CCN(c2ccc(S(=O)(=O)N(Cc3ccccc3)Cc3ccccc3)cn2)CC1,5.8µM*,-7%,i,?,2%
COc1ccc(O)c(/C=N/NC(=O)c2c(C)nnn2-c2nonc2N)c1,i,1%,i,?,7.3µM*
CCCc1nnc(-c2cc(OC)c(OC)c(OC)c2)o1,i,14%,i,2%,-10%
COc1ccccc1OCCNC(=O)c1cc(C2CC2)nc2c1cnn2C(C)C,i,-1%,i,13µM*,-4%
COc1ccc(CN(C(=O)Cc2c[nH]c3ccccc23)C(C(=O)NC2CCCCC2)c2ccc(C)o2)cc1 (stereo not drawn),?,?,?,21µM*,12%
Cc1ccc(C2=NC3(CCCC3)N=C2SCC(=O)Nc2ccc3c(c2)OCCO3)cc1,i,?,i,?,21µM*
COc1ccc(S(=O)(=O)N2CCOCC2)cc1NS(=O)(=O)c1ccc(F)c(F)c1,23µM*,-3%,i,-7%,-7%
Cc1cccc(S(=O)(=O)NC(=O)C2(C)CCN2C(=O)c2ccccc2)c1 (stereo not drawn),i,·,i,·,·
Cc1[nH]c2ccccc2c1C(=O)CNc1ccc(Br)cc1,i,·,i,·,·
O=C(O)CN=C(NS(=O)(=O)c1ccc(Cl)cc1)c1ccc(F)cc1,i,10%,i,-1%,-7%
CC(C)(C)c1ccc(C(=O)NCC(=O)NCc2ccccn2)cc1,i,-2%,i,?,7%
Cc1ccccc1C(=O)Nc1ccc2c(C#N)c3nc4ccccc4nc3n2c1,i,6%,i,18µM*,-6%
O=C(O)c1cc(-c2cccc(Cl)c2)nc2nc(N3CCCCC3)sc12,?,2%,i,14%,-11%
CC(=O)Nc1ccc(NC(=O)c2cc(-c3ccccc3)nc3ccccc23)cc1,i,4%,i,?,2%
COc1cccc(NC(=O)CSc2nn3c(=O)c(C)nnc3s2)c1,i,-4%,?,-3%,2%
COCC(C)NC(=O)c1ccc2nc(-c3ccccc3)c(-c3ccccc3)nc2c1 (stereo not drawn),?,17%,i,?,-9%
O=C(CN1CCN(c2ccc(O)cc2)CC1)Nc1ccc2c(c1)OCCCO2,i,-3%,?,18µM*,-9%
O=C(Nc1nc2ccccc2n1Cc1ccccc1)c1ccc(COc2ccccc2[N+](=O)[O-])o1,?,?,i,-11%,?
